# Compounds with a hit are over-represented: about 4.8% of the library has one in this group of screens.
# MPTP block: permeability transition pore inhibition | inhibition, % at 10 µM | AID 602449 | 360,000 compounds, 1.4% hits | isolated mouse mitochondria, Ca2+ swelling absorbance, 30 min;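 active means inhibition of 50% or more, scaled per plate between neutral and stimulator controls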;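 further: 0% = DMSO wells given calcium and 100% = 1 mM EGTA wells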
# CSC inhib: cancer stem cell inhibition; cancer stem cell-like cells viability, luminescence; inhibition, % at 7.5 µM; 300,000 compounds, 1.1% hits; in the data active means inhibition above about 75%; inconclusive means no clear call, values can overlap the other calls; tested in HMLE shEcad cells
# Calb FLC: C. albicans growth modulation with fluconazole | 300,000 compounds, 0.57% hits | growth inhibition, % (concentration not given with the values) | AID 1979 | C. albicans CaCi-2 (fluconazole-resistant clinical isolate) + fluconazole, Alamar Blue growth, 48 h;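 active means growth inhibition above about 58% in most replicates, limit read from the data, passing the limit was not always enough; inconclusive means exactly half the replicates above a set limit; inactive means most replicates below a set limit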;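 further: all wells also contain fluconazole at 8 µg/ml as a sub-toxic cotreatment; 0% = median of DMSO wells and 100% = median of geldanamycin control wells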
# Mdm2-MdmX inh: human Mdm2/MdmX binding inhibition | inhibition, % at 8 µM | 330,000 compounds, 3% hits | SaOS-2 split-luciferase Mdm2/MdmX complementation, luminescence | O15151+Q00987;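 active means inhibition of at least 50% at 8 µM in the primary screen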
# Target sequence (O15151 whole entry, looked up): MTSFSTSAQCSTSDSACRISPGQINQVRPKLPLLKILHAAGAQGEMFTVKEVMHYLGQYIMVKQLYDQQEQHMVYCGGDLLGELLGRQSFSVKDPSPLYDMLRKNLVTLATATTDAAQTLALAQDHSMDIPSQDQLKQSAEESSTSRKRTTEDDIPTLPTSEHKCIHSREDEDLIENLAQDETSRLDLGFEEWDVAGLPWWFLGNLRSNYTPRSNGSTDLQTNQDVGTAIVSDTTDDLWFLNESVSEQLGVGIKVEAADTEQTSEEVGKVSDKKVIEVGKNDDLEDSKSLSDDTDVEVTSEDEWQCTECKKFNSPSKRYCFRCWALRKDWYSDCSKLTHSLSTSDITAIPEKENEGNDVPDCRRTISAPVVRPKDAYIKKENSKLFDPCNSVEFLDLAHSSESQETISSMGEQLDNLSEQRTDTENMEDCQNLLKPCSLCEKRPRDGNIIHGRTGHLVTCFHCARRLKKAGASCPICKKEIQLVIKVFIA
# Target sequence (Q00987 whole entry, looked up): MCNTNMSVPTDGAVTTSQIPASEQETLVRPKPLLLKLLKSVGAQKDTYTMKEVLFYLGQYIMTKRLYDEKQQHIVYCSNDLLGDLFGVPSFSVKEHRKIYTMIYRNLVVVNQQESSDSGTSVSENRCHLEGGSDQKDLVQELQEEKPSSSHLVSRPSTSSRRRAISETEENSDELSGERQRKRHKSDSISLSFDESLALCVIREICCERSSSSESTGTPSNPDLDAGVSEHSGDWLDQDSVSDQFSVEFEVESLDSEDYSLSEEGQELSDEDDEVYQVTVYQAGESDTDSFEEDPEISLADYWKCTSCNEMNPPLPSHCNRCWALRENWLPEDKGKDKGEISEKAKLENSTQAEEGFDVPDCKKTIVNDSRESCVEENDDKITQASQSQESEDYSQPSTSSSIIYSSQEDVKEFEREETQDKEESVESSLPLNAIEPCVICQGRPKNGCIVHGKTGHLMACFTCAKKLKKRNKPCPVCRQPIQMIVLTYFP
# Beta apoptosis: beta cell apoptosis inhibition; INS-1E cytokine-induced death, ATP luminescence, 48 h; percent of positive-control rescue, neutral wells zero; protection from apoptosis, % (no concentration beside the values); 300,000 compounds, 0.8% hits; AID 435005;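 active means Every replicate reaches about 75%, or at least half do and their mean reaches it too, limit read from the data; inconclusive means At least half of replicates reach the limit but their mean does not; inactive means Under half of replicates reach the limit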;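 further: 0% = cytokine-treated negative control wells and 100% = positive control rescue; higher means more ATP so stronger rescue from cytokine killing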
# Mdm2 MdmX conf: confirmation of human Mdm2/MdmX interaction inhibitors; shares compounds with Mdm2-MdmX inh; Mdm2-MdmX binding, luminescent assay; AID 489028; inhibition, % at 8 µM; 10,000 compounds, 55% hits; in the data active means inhibition above about 40%
# Full FLuc ctr: full-length luciferase inhibition in Mdm2/MdmX counter-screen; AID 504607; 6,200 compounds, 77% hits; shares compounds with Mdm2-MdmX inh; SaOS-2 full-length luciferase counterscreen, luminescence; inhibition, % at 8 µM;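 active means mean inhibition at 8 µM reaching about 37%, which flags the compound as non-specific, limit read from the data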;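 further: p53-null SaOS-2 cells with luciferase driven by a doxycycline-inducible promoter; compound on cells about two nights before reading with doxycycline added after day one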
# Rh123 counter: Rhodamine 123 counter-screen of mitochondrial pore hits; shares compounds with MPTP block; isolated mitochondria, membrane potential, Rhodamine 123 fluorescence; inhibition, % at 10 µM; 5,000 compounds, 78% hits; AID 624504; in the data active means inhibition above about 22%;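 further: 0% = DMSO vehicle and 100% = positive control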
# Numbers without * were called inactive; ? = inconclusive; nt = no result shown.
SMILES,MPTP block,CSC inhib,Calb FLC,Mdm2-MdmX inh,Beta apoptosis,Mdm2 MdmX conf,Full FLuc ctr,others
Cc1nc(Cl)c(C(=O)NC(=O)Nc2cccc(C(F)(F)F)c2)c(C)c1[N+](=O)[O-],97*,nt,0,57*,38,17,nt,Rh123 counter=89*
CN(C(=O)c1cccc(NC(=O)Cc2ccc(NC(=O)C3CCCN(C(=O)C4CCC4)C3)cc2)c1)C1CCC1 (configuration not stated),0,nt,nt,nt,nt,nt,nt,
CN(c1cccc2cccnc12)S(=O)(=O)c1ccccc1,0,-10,14,2,nt,nt,nt,
COC(=O)N1C(=O)[C@@](c2ccccc2)(C2CCCC2)N1C(=O)OC,0,22,3,74*,1,35,nt,
CC(=O)N1CCc2c(sc(NC(=O)C3CC3)c2-c2nc3ccccc3s2)C1,-1,21,1,20,22,nt,nt,
Nc1[nH]c(C(=O)c2ccccc2)c(-c2ccc(Br)cc2)c1C(=O)c1ccc(Br)cc1,-2,nt,nt,nt,nt,nt,nt,
CCN(CC)C(=O)CSc1nc2ccccc2c(=O)n1-c1cccc(OC)c1,1,-10,-10,-13,-3,nt,nt,
CC(C)(C)c1ccc(S(=O)(=O)NCCN2CCOCC2)cc1,0,nt,nt,nt,nt,nt,nt,
CCCCNC(=S)Nc1ccc(SC(F)F)cc1,98*,6,5,-27,8,nt,nt,Rh123 counter=73*
CCOC(=O)C1(Cc2ccc(OC)cc2)CCN(C(=O)c2cc(C)nn2C)CC1,5,9,3,15,1,nt,nt,
O=S(=O)(Nc1ccccc1Cl)c1ccc(NS(=O)(=O)c2cccs2)cc1,-3,-3,9,25,-6,nt,nt,
CCN(CC)CCNC(=O)c1cc(S(=O)(=O)N2CCc3ccccc32)cn1C,0,-4,-12,25,-7,nt,nt,
CCN(CCCNC(=O)CCn1c(=S)[nH]c2cc3c(cc2c1=O)OCO3)c1cccc(C)c1,-1,-10,18,57*,10,-17,nt,
CCCSc1nnc(NC(=O)Nc2ccc(F)cc2)s1,86*,38,-8,95*,47,85*,28,Rh123 counter=98*
O=C(Nc1ccc(Cl)c(Cl)c1)Nc1ccc(N2CCCC2)c(S(=O)(=O)Nc2ccccc2Cl)c1,100*,60,1,93*,12,95*,21,Rh123 counter=49*
O=C(Nc1ncc(S(=O)(=O)c2ccc([N+](=O)[O-])cc2)s1)c1ccc2ccccc2c1,94*,?,-12,71*,26,32,nt,Rh123 counter=31*
O=C(NCc1nc(-c2ccc(C(F)(F)F)cc2)no1)Nc1ccc(OC(F)(F)F)cc1,78*,109*,3,89*,0,28,nt,Rh123 counter=74*
CN(C)C(=O)CSc1nnc2sc3ccccc3n12,-4,-1,-1,0,-1,nt,nt,
COc1ccccc1CNS(=O)(=O)c1cc2c3c(c1)C(C)C(=O)N3CCC2 (configuration not stated),2,-9,12,24,2,nt,nt,
COC(=O)c1cn[nH]c1NC(=S)Nc1ccc(Cl)c(Cl)c1,99*,-5,28,56*,11,-20,nt,Rh123 counter=81*
O=C(O)c1ccc(N/N=C/C=C/c2ccc([N+](=O)[O-])o2)cc1,8,4,-9,-3,5,nt,nt,
Nn1cc(-c2ccccc2)nc1SCC(=O)Nc1ccc(S(N)(=O)=O)cc1,1,1,20,9,-3,nt,nt,
CC(C)(C)c1ccc(C(=O)N2CCC2(C)C(=O)NCCC#N)cc1 (configuration not stated),0,nt,nt,nt,nt,nt,nt,
COc1ccc(N(Cc2cc3ccccc3[nH]c2=O)S(=O)(=O)c2ccc(OC)cc2)cc1,0,47,4,35,-5,nt,nt,
COc1ccc(-c2nc(C(=O)NCC3CCCO3)cc3c2[nH]c2ccccc23)cc1 (configuration not stated),0,-2,-3,46,nt,nt,nt,
SMILES,MPTP block,CSC inhib,Calb FLC,Mdm2-MdmX inh,Beta apoptosis,Mdm2 MdmX conf,Full FLuc ctr,others
O=C(CCl)N(c1ccccc1)c1ccccc1,-3,nt,58,nt,nt,nt,nt,
CCOc1ccc(NC(=O)CN2C(=O)NC(C)(c3ccc4c(c3)OCCCO4)C2=O)cc1OCC (configuration not stated),1,nt,nt,nt,nt,nt,nt,
C=CCc1ccccc1OCC(=O)N/N=C/c1ccc(OC(C)=O)cc1OC(C)=O,7,77*,7,52*,-21,51*,37*,
O=C(NNC(=S)NC(=O)c1ccccc1Cl)c1cccc([N+](=O)[O-])c1,3,0,-11,-24,3,nt,nt,
Cc1ccc(C(=O)N/N=C\c2ccc(OC(=O)c3cccc(F)c3)cc2)cn1,0,7,-2,1,nt,nt,nt,
COc1ccc([C@@H]2C[C@H]3[C@@H](CN2S(=O)(=O)c2ccccc2)C(=O)C[C@@H](c2cccc(Cl)c2)N3S(=O)(=O)c2ccc(C)cc2)cc1,2,nt,nt,nt,nt,nt,nt,
CN(C)CCOc1nc(-c2ccccc2)nc2c1oc1ccccc12,75*,37,31,71*,59,29,nt,Rh123 counter=-2
Cc1sc(NC(=O)c2ccco2)c(C(c2ccc(F)cc2)N2CCN(C)CC2)c1C (configuration not stated),82*,-1,7,54*,-5,36,74*,Rh123 counter=-23
COc1cc(/C=C2\SC(=O)NC2=O)ccc1Oc1ccc([N+](=O)[O-])cc1[N+](=O)[O-],27,46,14,8,18,nt,nt,
COc1ccc(-c2nc3ccc(C)cn3c2Cc2ccccc2)cc1OC,-2,nt,nt,nt,nt,nt,nt,
CN(C)S(=O)(=O)c1ccc(NC(=O)/C=C/c2ccccc2Cl)cc1,30,-1,8,-3,0,nt,nt,
CC(C)[C@@H]1CC[C@@H](C)C[C@H]1OC(=O)C[n+]1cc(-c2ccc(Cl)cc2)n2c1CCCCC2,64*,22,95*,78*,1,73*,29,Rh123 counter=86*
O=C(N/N=C/c1cc(Br)cc(Cl)c1O)c1ccc2c(c1)OCO2,55*,59,94*,50*,94*,59*,53*,Rh123 counter=66*
O=C1c2c(-c3ccc(Br)cc3)noc2CCN1Cc1cn(C2CCCC2)nn1,6,nt,nt,nt,nt,nt,nt,
Cc1c(Cl)cccc1NC(=S)NNc1ncc(C(F)(F)F)cc1Cl,60*,33,-4,64*,32,72*,42*,Rh123 counter=76*
Cc1ccc(C)c(NCCCCC(=O)O)c1,0,nt,nt,nt,nt,nt,nt,
N#C/C(=C/c1ccc(Sc2nc3ccccc3[nH]2)o1)c1cccc(Br)c1,84*,60,4,60*,1,12,nt,Rh123 counter=98*
COc1ccc2c(c1)c1ncn(CCc3ccccc3)c(=O)c1n2C,-1,74,19,6,-9,nt,nt,
CC(=O)NC(C)c1cc(F)c2cccnc2c1O (configuration not stated),-1,-4,nt,22,-8,nt,nt,
O=C(Nc1cccc(Cl)c1)C1C2CCC3C(CCC21)C3(Cl)Cl (configuration not stated),99*,-13,-15,69*,6,13,nt,Rh123 counter=96*

# Source: PubChem BioAssay (several laboratories)
